# Measurements reported in PubChem BioAssay (NCI).
# Several values for one entry are separate records, joined by “and”; a condition that tells them apart may be missing. Equal values may be shown once. The panel holds about 83,000 compounds, 20% with a hit somewhere; the sample as a whole holds those more often.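 Percent growth is the endpoint: 0 to 100 indicates growth inhibition (40 means 60% inhibition), 0 means no net growth, and negative values indicate cell death.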 Activity calls are given as the source filed them.
# System: HT29 colon
# Assay: NCI-60 one-dose screen, 48 h (100 = growth as untreated, 0 = no growth, -100 = all killed)
# Conditions: 10 µM
# Description: Growth inhibition of the HT29 human tumor cell line is measured as a screen for anti-cancer activity. Cells are grown in 96 well plates and exposed to the test compound for 48 hours. Compounds are tested at a single concentration, which is 10^-5 M for most compounds. The reported endpoint is percent growth (GI% or GIPRCNT), where numbers from 0 - 100% represent growth inhibition, and numbers from -100% - 0 represent cell death. For example, a value of 40 represents 60% growth inhibition. A value of 0 means no net growth occurred over the course of the experiment. A value of -40 indicates 40% of cells at the beginning of the experiment died by the end of the experiment. A value of -100 means all cells are dead at the end of the experiment.
# NCI-60 Human Tumor Cell Lines Screen was performed using the standard one-dose NCI protocol, which is described in more detail at https://dtp.cancer.gov/discovery_development/nci-60/default.htm.
# Compounds with GIPRCNT values below 10 were considered active. Activity score was based on GIPRCNT using the following formula: […]
# Score is 0 for GIPRCNT values of 100 or above, 50 for GIPRCNT values of 0, and 100 for GIPRCNT values of -100.
row,Compound,growth
1,CN(C)C(=O)c1ccc(SC(=S)NCc2ccccc2)cc1,107% (inactive)
2,O=C(Nc1c(Cl)cccc1Cl)Oc1cccc2cccnc12,79.4% (inactive)
3,O=C(O)c1c(Cl)c(Cl)c(Cl)c(Cl)c1-c1c2cc(I)c(=O)c(I)c-2oc2c(I)c(O)c(I)cc12,105% (inactive) and 104% (inactive) and 95.2% (inactive)

# Same assay, conditions: 10 µM unless noted
row,Compound,growth
1,Cc1cc(C(C)(CC(C)C)c2ccc(O)c(C)c2)ccc1O,98.7% (inactive)
2,O=[N+]([O-])c1ccc(N=Nc2ccc(O)cc2O)cc1,75.7% (inactive)
3,CC1(C)CC([P+](c2ccccc2)(c2ccccc2)c2ccccc2)=NN1,24.9% (inactive)
4,CN(Cc1cnc2nc(N)nc(N)c2n1)c1ccc(C(=O)NC(CCC(=O)O)C(=O)O)cc1 (stereo not given),27.6% (inactive)
5,CC(C)(C)c1ccc(O)c(C2CCCCC2)c1,87% (inactive)
6,N#CC1C(=O)SC2c3ccccc3C(=O)c3ccccc3C12 (stereo not given),97.7% (inactive)
7,O=C(Nc1ccccc1)c1cc(Cl)ccc1O,89% (inactive)
8,Cn1c2c(c3ccccc31)CCN1C[C@@H]3CCCC[C@H]3C[C@@H]21,1.8% (active)
9,Cn1c2ccccc2c2nnc(N/N=C/c3ccccn3)nc21,37% (inactive)
10,Cc1ccc2c(ccc3c[n+]4c5ccccc5ccc4n32)c1,8.52% (active)
11,Oc1c(Br)c(Br)c(O)c(Br)c1Br,129% (inactive)
12,NC(=S)N/N=C/c1ccc(Cl)s1,108% (inactive)
13,CN(C)CCOc1ccc2c(c1)C(=O)/C(=C\c1ncc([N+](=O)[O-])n1C)C2,-32.6% (active)
14,CCC(CCCN(CC)CCc1ccccc1)OC(=O)c1cc(OC)c(OC)c(OC)c1 (stereo not given),57.3% (inactive)
15,Cc1ccc2nc(-[n+]3cc4ccccc4cc3C)ccc2c1,14.5% (inactive)
16,O=[N+]([O-])c1ccc2c(N=Nc3ccc4ccccc4c3O)c(O)cc(S(=O)(=O)O)c2c1,104% (inactive)
17,C=C(Cl)C(=NC(C)(C)C)Nc1ccccc1C,37.6% (inactive)

row,Compound,growth
1,CCCCCCCCCCCCCCCCN(CC)CC,-56.8% (active)
2,CCN(CC)CCOc1ccc(-c2nc3cc(Cl)ccc3s2)cc1,-100% (active)
3,CCC(c1cccc(O)c1)C(CC)c1cccc(O)c1 (stereo not given),42% (inactive)
4,CC1OC(OC2C(OC3CCC4(C)C(CCC5(C)C4CC=C4C6CC(C)(C)CCC6(CO)C(O)CC45C)C3(C)C)OC(C(=O)O)C(OC3OC(COC4OC(CO)C(O)C(O)C4O)C(O)C(O)C3O)C2O)C(O)C(O)C1O (stereo not given),-44.6% (active)
5,O=C(Nc1cccc(Br)c1)Oc1ccc(Cl)c2cccnc12,70.5% [100 µM] (inactive)
6,OC(CNc1ccnc2cc(Cl)ccc12)CNc1ccnc2cc(Cl)ccc12,7.67% (active)
7,CCN1/C(=C\c2cc[n+](CC)c3ccccc23)C=Cc2ccccc21,8.56% (active)
8,Oc1c(Cl)c2ccccc2c2ccccc12,103% (inactive)
9,CC1OC2CC(=O)OC2C2=C1C(=O)c1c(O)cccc1C2=O (stereo not given),-51.8% (active)
10,CC(=O)ON=C1C=CC(=C(C#N)c2ccccc2)C=C1,82.2% (inactive)
11,CC1=CC(O)C2CC1C2(C)C (stereo not given),88.2% (inactive) and 98.1% (inactive)
12,N#CSCc1ccc(Cl)c(CSC#N)c1,6.14% (active)
13,C1=C(c2ccccc2)C(c2ccc(OCCN3CCCCC3)cc2)Oc2ccccc21 (stereo not given),1.98% (active)
14,O=C(/C=C/c1cccc(Cl)c1)c1ccccc1,95.2% (inactive) and 32.4% (inactive)
15,CC1SC(=S)N(c2ccc(Cl)cc2)C1=O (stereo not given),105% (inactive) and 98.8% (inactive)
16,O=C1NC(=O)/C(=C/C=C/c2ccccc2)S1,56.6% (inactive)
17,CC(=Nc1ccc(N(C)C)cc1)c1ccccc1,35.2% (inactive)

# Same assay, conditions: 100 µM
row,Compound,growth
1,CN(C)C(=O)c1ccc(SC(=S)NCc2ccccc2)cc1,-62% (active)
2,O=C(Nc1c(Cl)cccc1Cl)Oc1cccc2cccnc12,55.3% (inactive)
3,O=C(O)c1c(Cl)c(Cl)c(Cl)c(Cl)c1-c1c2cc(I)c(=O)c(I)c-2oc2c(I)c(O)c(I)cc12,39.2% (inactive)
